# Only some compounds are listed: those with a hit (about 2.8% of all), similar ones and a draw of the others.
# IP6K1 inhibitor: Primary qHTS assay for small molecule inhibitors of Inositol hexaphosphate kinase 1 (IP6K1); Inositol hexakisphosphate kinase 1 (Homo sapiens), Q92551; IP6K1 kinase, ADP-Glo luminescence, 2 h; hits give low values; activity change, % (series mostly up to about 58 µM); 0.81% of 140,000 active; in the data active = activity change below about -25%; note: % is set by controls: 0 for no effect and ±100 for the full control effect
#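 ADP-Glo luminescence measures ADP made by human IP6K1 during a 2 h RT reaction with ATP/IP6 (mix at 1.3 mM/130 uM); top library doses 57.5 and 19.1 uM final.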
# KDM5B inhibitor: Primary screen for KDM5B Histone Demethylases FDH-coupled qHTS. KDM5B demethylase, FDH-coupled NADH fluorescence (FDH is formaldehyde dehydrogenase). AID 1347165, 2019. Potency, µM (doses to about 57.7 µM), actives largely listed as inhibitors. 2.6% of 220,000 active. Lysine-specific demethylase 5B (Homo sapiens), Q9UGL1; note: potency is the fitted concentration of half-maximal effect; 0% is about no effect; nearly all actives have a fitted effect of over 70% in size
# Target sequence (Q9UGL1 whole entry, looked up): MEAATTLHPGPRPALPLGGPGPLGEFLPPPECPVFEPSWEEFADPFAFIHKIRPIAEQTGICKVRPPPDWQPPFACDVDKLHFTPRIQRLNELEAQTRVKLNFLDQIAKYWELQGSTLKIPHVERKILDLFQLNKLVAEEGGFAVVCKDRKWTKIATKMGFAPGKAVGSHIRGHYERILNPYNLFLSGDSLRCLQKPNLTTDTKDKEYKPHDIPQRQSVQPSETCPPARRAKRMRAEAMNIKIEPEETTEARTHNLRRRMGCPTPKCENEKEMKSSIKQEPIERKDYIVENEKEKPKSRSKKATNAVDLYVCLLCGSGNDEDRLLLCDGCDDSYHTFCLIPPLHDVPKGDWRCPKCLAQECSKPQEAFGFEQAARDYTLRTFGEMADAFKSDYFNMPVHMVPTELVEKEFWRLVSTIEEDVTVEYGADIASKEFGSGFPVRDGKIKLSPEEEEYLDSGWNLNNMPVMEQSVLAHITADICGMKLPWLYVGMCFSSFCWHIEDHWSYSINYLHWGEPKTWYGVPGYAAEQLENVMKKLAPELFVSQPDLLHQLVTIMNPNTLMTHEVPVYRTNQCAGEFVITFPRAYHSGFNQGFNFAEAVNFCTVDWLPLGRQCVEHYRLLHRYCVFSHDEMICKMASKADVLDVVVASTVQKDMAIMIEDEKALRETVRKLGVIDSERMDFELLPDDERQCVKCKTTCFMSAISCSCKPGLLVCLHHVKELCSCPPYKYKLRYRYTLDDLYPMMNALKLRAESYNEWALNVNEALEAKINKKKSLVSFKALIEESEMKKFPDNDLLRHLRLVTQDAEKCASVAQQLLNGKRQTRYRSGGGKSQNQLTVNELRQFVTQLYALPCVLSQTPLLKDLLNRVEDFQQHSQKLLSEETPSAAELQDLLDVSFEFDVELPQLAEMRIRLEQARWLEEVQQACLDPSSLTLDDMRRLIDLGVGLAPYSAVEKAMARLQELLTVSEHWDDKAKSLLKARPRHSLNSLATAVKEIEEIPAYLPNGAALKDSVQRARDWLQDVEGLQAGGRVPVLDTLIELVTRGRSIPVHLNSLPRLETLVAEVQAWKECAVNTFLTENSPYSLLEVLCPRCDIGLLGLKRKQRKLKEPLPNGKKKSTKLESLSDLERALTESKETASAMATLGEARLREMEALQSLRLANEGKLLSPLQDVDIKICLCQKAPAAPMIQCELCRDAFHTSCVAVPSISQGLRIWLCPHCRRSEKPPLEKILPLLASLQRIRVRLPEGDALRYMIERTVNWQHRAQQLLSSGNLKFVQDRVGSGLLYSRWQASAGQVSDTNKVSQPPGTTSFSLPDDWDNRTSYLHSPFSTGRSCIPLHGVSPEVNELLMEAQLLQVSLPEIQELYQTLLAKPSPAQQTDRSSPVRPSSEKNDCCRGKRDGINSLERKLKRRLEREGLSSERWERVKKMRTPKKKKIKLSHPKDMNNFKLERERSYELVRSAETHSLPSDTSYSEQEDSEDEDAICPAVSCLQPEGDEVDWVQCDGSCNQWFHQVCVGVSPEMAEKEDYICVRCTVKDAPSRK
#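 qHTS format, multiple compound concentrations. Buffer 50 mM HEPES pH 7.5/0.01% Tween-20; 200 nM KDM5BΔAP final; 10 min compound preincubation; substrate-mix levels 12.5 µM peptide, 25 µM α-KG, 0.25 mM NAD⁺; 30 min RT; ΔRFU.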
# SNCA viab count: GF-AFC viability counterscreen for inhibitors of alpha-synuclein gene (SNCA) expression | HEK-293-SNCA-luc viability, GF-AFC fluorescence, 24 h | Potency, µM (top dose mostly 57.1 µM), without a hit: at the highest dose activity change, negative = cytotoxicity, usual class: cytotoxic | 0.12% of 150,000 active | AID 1671193, 2021;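 note: potency is the fitted concentration of half-maximal effect; 0% = DMSO-treated cells and -100% = medium-only wells without cells; nearly all actives have a fitted effect of over 30% in size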
#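 HEK-293-SNCA-luc cells (1500/well) plated 24 h, then exposed 24 h to a dilution series; GF-AFC added 30 min at 37C, fluorescence 405/540 nm; normalised to medium-only and DMSO wells, Hill fit.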
# SNCA expr inh: Primary qHTS assay for inhibitors of alpha-synuclein gene (SNCA) expression; HEK-293 SNCA-luciferase knock-in, luminescence, 24 h; Potency, µM (highest dose often 57.2 µM), for inactives: at the highest dose activity change, negative = inhibition, most hits filed as inhibitors; 0.17% of 140,000 active;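 note: potency is the fitted concentration of half-maximal effect; plate controls were DMSO cells for no effect and cell-free wells for full effect; nearly all actives have a fitted effect of over 45% in size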
# Starred values were filed as active, the others as inactive; i = inactive; ? = inconclusive; · = no result shown; ! = not active in a repeat; [ ] = another dose, or the depositor's remark. Unless noted, calls come from the whole dose curve; as a rule, active = well fitted curve in the direction sought with a large enough effect; inconclusive = small, poorly fitted or top-dose-only effect, or another doubt; inactive = no such curve, though single readings can be large; an effect the other way counts as inactive or inconclusive.
SMILES,IP6K1 inhibitor,KDM5B inhibitor,SNCA viab count,SNCA expr inh
O=C(c1ccccc1F)N1CCC2(CC1)CC(=O)N(c1ccccc1)c1ccccc1O2,0.4,i,3.1%,-13.4%
CCn1c(CO)nnc1C1CC(NC(=O)c2cnn3cc(C)cnc23)C1 (stereo unspecified),12.7,28.2µM*!,-0.7%,47.6%
COC[C@@H]1[C@H](C(=O)O)CCC(=O)N1C,5.7,i,-0.2%,-1.2%
O=C(CCCc1ccccc1)N1CCC(Cc2noc(-c3ccccc3)n2)C1 (stereo unspecified),14.8,·,-3.9%,3.6%
Cn1c(C(=O)NCc2ccoc2)nc2nc(-c3ccccc3)c(Cl)cc21,-3.0,35.5µM*,2.2%[87.6 µM],7.1%[87.6 µM]
CC(=O)OCC1=C(C(=O)O)N2C(=O)[C@@H](NC(=O)CSc3ccncc3)[C@H]2SC1,-42.1*,·,-21.1%[23.9 µM],-22.3%[25.6 µM]
O=C(NC[C@H]1O[C@@H](CC(=O)N2CCN(c3ccccn3)CC2)[C@H](O)[C@@H]1O)Nc1cccc(F)c1,-3.9,?,-2.2%,?
CCn1cc(C(=O)N[C@@H]2COCC[C@@H]2OCC2CC2)c(=O)c2ccc(C)nc21,-8.8,i,3.6%,-2.0%
COc1cccc(-c2nn(-c3ccccc3)c(OC(C)=O)c2-c2ccc(NC(=O)C3CCCC3)cc2)c1,4.3,12.6µM*,1.7%,-4.0%
O=C(NCCc1ccc(Cl)cc1)c1nc(-c2ccc(Cl)cc2Cl)c2cnccn12,-14.6,56.2µM*,-0.3%,6.7%
c1ccc(-c2ccc(N3CC[C@@]4(CCCNC4)C3)cc2)cc1,·,·,-2.9%,32.4%
COCCNC(=O)C1(C)CN(Cc2ccccc2)Cc2ccc(N3CCOCC3)nc21 (stereo unspecified),7.6,31.6µM*,-23.5%[87.6 µM],-9.2%[87.6 µM]
C1=C(c2nc(-c3ccncc3)cc3c2ccn3Cc2cccnc2)CCOC1,-19.1,?,9.3%[87.6 µM],-10.5%[87.6 µM]
COc1ccc(-c2ccc3nnc(CNC(=O)c4ccccc4F)n3n2)cc1,-3.7,28.2µM*,-4.4%,11.4%
Cc1ccc(CN2CCCn3nc(C)c(-c4ccccc4-c4ccccc4)c32)o1,6.6,35.5µM*,-14.2%[87.6 µM],?
CCCn1c(C)cnc1CC1CCN(C(=O)C2(c3ccc(OC)cc3)CC2)C1 (stereo unspecified),-12.3,i,0.7%,222.1%
COc1cccc(N2C(=O)NC(=NC3CCCC3)C23CCCN(CC2CCCCC2)C3)c1 (stereo unspecified),-20.8,i,?,?
CN(C)CC(C)(C)Cn1ccnc1-c1cn(C2CCNCC2)nn1,-2.2,?,-2.2%,-2.7%
O=C(Cc1ccc(Cl)cc1)NCc1nnc2c(-c3nc(C4CC4)no3)cccn12,-2.9,28.2µM*,-22.2%,-33.6%
Cc1nc(CN2C[C@H](C(=O)NCCOc3ccccc3)C[C@@H]2c2ccc(F)cc2)cs1,-2.7,?,-28.9%[87.6 µM],-28.8%[87.6 µM]
CC1(CNc2ccccc2)COc2ccc(C(=O)NCCc3ccccn3)cc2N1 (stereo unspecified),-14.8,22.4µM*,4.8%[87.6 µM],34.1%[87.6 µM]
Cc1cc(C)c(CNC(=O)c2cc(-c3ccc(CN4CCOCC4)cc3)cc3c2cnn3C2CCCC2)c(=O)[nH]1,-12.4,·,-28.2%,-15.5%
COc1cccc(C(=O)N[C@@H]2CN(c3ncccn3)C[C@H]2CN(C)C)c1C,6.6,31.6µM*,-5.5%,-4.9%
CN(C)c1ncc2c(n1)C(C)(C(=O)Nc1ccccc1F)CCC2 (stereo unspecified),0.8,?,3.3%[87.6 µM],?
O=C(NCCCN1CCCC1=O)c1ccc(-c2ncc3cnc(-c4ccccc4)cn23)cc1,-11.6,31.6µM*,-4.8%,0.0%
SMILES,IP6K1 inhibitor,KDM5B inhibitor,SNCA viab count,SNCA expr inh
c1coc(-c2nc3nccc(-c4ccc5c(c4)OCCCO5)n3n2)c1,-9.8,28.2µM*,-3.2%,?
CCOC(=O)C1=CN(CC(=O)Nc2cc(F)ccc2F)S(=O)(=O)N=C1C,0.4,i,6.0%,-7.7%
O=C(N[C@H](c1cccs1)C1CC(O)C1)c1cccc(-n2cccn2)c1 (stereo partly specified),-14.2,i,1.3%,2.9%
COC[C@@H]1CN(S(=O)(=O)c2ccc3c(c2)CCCC3)C[C@H]1C(N)=O,8.0,i,4.4%,17.1%
CCc1ccc(C(=O)N2CCCN(c3nnc4ccccn34)CC2)cc1,6.7,25.1µM*,?,?
COc1ccc(-c2cc3c(=O)n(CCNC(=O)c4ccc(F)c(F)c4)ccn3n2)cc1,-0.9,?,-1.9%,96.7%
COc1ccc(N2C(=O)C3(CCCCC3)C2C(=O)NCCN2CCc3ccccc3C2)cc1 (stereo unspecified),-13.2,25.1µM*,-15.4%,3.9%
COc1ccc(CN2CCNC(=O)C2CC(=O)NC2CCOCC2)c(F)c1 (stereo unspecified),·,i,·,·
Cc1ccc(-c2cc3c(=O)n(CCNC(=O)c4ccccc4F)ccn3n2)c(C)c1,0.1,i,0.4%,44.8%
CC(=O)N1CCN(c2nc3ncccc3o2)CC1,-1.3,31.6µM*,9.8%[87.6 µM],0.6%[87.6 µM]
COc1ccc(-c2cnc3[nH]cc(CC(=O)N4CCN(c5ccccn5)CC4)c3c2)cc1,-8.7,28.2µM*,-22.3%[87.6 µM],39.2%[87.6 µM]
Cc1ccc(C(=O)N2[C@@H]3CC[C@H]2CC(NC(=O)c2ccncc2)C3)cc1 (stereo partly specified),13.0,i,-1.1%,-9.0%
O=c1n(-c2cccc(Cl)c2)nc2n1CCN(Cc1ccccc1)C2,7.6,89.1µM*,-14.1%,19.6%
Cc1cc(=O)n(CC(=O)Nc2cccc(Cl)c2)c(N2CCc3ccccc3C2)n1,-3.4,12.6µM*,?,?
Cc1cccc(CN2CCNc3cnc(-c4ccccc4)cc3C2)c1,-18.7,35.5µM*,-7.9%[87.6 µM],-22.2%[87.6 µM]
O=C1CC2(CCN(CC3CC3)CC2)Oc2cc(Cl)ccc21,-0.2,?,-6.2%[87.6 µM],60.1%[87.6 µM]
COc1ccc(-c2cc(-c3cccc(C(N)=O)c3)cn3cncc23)cc1,-7.1,?,-8.2%[87.6 µM],12.2%[87.6 µM]
O=C1NCCCCCCN[C@H]2C[C@H](C(=O)N3CCN(c4ccccn4)CC3)C[C@@H]12,9.2,?,-5.1%,7.0%
O=C(NCc1ccc(-n2cccn2)cc1)c1cc(F)ccc1Br,·,i,·,·
CCSc1oc(-c2ccccc2)nc1S(=O)(=O)c1ccc(F)cc1,·,i,·,·
COc1ccc(-c2cc(-c3ccc4c(c3)CNC4=O)cn3cncc23)cc1,-16.6,22.4µM*,-6.2%[87.6 µM],13.7%[87.6 µM]
CCOCC(=O)N1CCC2(CC1)NCCc1c2[nH]c2ccc(OC)cc12,0.1,15.8µM*,-3.5%[12.5 µM],17.8%
NC(=O)c1ccc2c(c1)C1(CCN(CC3CC3)C1)CN2Cc1ccccc1 (stereo unspecified),8.6,35.5µM*,-11.2%[87.6 µM],24.2%[87.6 µM]
O=C(NCc1nnc2ccc(-c3ccc(F)cc3)nn12)c1cccc(C(F)(F)F)c1,11.5,28.2µM*,-14.1%,-5.1%
CCCN(C)CC1(O)CCC2(CCN(C(=O)c3ccc(OC)cc3OC)CC2)CC1,-7.3,·,-4.3%,16.4%
COc1ccc(-c2noc(-c3ccc(N4CCCOCC4)nc3)n2)cc1,0.7,31.6µM*,1.3%,72.6%
COc1ccccc1CNC(=O)[C@H]1CN(C(C)C)C[C@H]1C(=O)O,7.8,i,?,-16.8%
COc1ccc2[nH]c(C(=O)N[C@H]3COC[C@H]3Cc3cc(C)no3)c(C)c2c1,0.3,22.4µM*,5.5%,14.9%
Cc1cc(C)c(CNC(=O)c2cc(-c3ccccc3)cc3c2OCCN3C(C)C)c(=O)[nH]1,-14.7,35.5µM*,?,?
CC(C)NC(=O)c1cc(-c2ccc(Cl)nc2)nc2c1cnn2C,-11.6,56.2µM*,-1.2%,35.0%

# Screening results deposited in PubChem BioAssay by National Center for Advancing Translational Sciences (NCATS).
